Experimental data: ChEMBL document CHEMBL1201862, “PubChem BioAssay data set” (2004)
In all, about 400,000 compounds went through this assay and about 2,100 (0.53%) were called active. Not shown: some 14% with an inconclusive outcome. The rule behind the calls is not given here. For the sample, actives were picked, then their nearest neighbours and some compounds at random.

target: Ataxin-2 (Homo sapiens) (UniProt Q99700); test: qHTS for Inhibitors of ATXN expression.; type: functional
Sequence (Q99700 whole entry): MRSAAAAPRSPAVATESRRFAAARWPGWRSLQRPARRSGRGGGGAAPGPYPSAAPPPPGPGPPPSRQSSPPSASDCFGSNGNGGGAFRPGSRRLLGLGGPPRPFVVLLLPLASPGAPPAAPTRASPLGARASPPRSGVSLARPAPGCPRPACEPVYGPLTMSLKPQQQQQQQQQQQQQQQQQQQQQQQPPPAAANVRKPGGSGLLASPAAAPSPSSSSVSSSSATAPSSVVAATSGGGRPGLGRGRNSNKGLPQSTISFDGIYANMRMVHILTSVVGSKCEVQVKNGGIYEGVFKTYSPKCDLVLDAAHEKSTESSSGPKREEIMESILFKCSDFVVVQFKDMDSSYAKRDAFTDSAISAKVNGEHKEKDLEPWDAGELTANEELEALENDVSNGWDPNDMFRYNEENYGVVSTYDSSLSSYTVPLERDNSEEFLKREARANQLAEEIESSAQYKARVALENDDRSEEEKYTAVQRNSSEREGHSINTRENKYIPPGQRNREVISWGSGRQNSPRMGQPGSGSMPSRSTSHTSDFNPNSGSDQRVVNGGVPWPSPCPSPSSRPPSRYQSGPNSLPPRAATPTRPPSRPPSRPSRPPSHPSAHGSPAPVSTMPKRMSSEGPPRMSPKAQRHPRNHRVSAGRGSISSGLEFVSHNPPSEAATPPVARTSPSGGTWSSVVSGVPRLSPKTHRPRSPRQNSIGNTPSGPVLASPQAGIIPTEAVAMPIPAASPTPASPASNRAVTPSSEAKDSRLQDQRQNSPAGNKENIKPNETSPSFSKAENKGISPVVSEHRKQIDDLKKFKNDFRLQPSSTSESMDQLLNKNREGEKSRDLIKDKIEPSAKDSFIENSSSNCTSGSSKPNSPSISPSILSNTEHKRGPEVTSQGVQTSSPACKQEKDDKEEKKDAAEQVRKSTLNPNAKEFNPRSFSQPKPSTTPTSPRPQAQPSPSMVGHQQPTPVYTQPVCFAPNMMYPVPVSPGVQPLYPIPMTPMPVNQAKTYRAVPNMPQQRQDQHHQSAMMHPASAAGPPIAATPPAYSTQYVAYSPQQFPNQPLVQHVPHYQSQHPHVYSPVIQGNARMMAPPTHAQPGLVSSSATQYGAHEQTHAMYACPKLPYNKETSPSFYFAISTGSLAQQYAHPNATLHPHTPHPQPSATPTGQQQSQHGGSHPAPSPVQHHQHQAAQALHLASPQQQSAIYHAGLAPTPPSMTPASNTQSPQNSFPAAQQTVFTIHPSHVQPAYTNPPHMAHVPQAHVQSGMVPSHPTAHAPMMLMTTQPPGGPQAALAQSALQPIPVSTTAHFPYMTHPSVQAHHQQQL

Compound | Potency
CN(C)CCCN(C(=O)c1ccco1)c1nc2ccc(Cl)cc2s1 | 39.8 µM (active)
CCCCNC(=O)CCN1N=C(c2ccccc2)CCC1=O | inactive
CCC(=O)Nc1ccc(NC(=O)CSc2nnnn2Cc2ccccc2)cc1C | inactive
Cc1ccc(C(=O)CC(=O)c2ccccc2C)c(O)c1 | inactive
N#Cc1nc(/C=C/c2ccccc2)oc1NCCCN1CCOCC1 | inactive
CCOc1cccc2cc(-c3csc(NC(=O)CCC(=O)NCCN4CCCCC4C)n3)c(=O)oc12 (configuration not stated) | inactive
O=C(OC1CCOC1=O)c1cc(-c2cccs2)nc2ccccc12 (configuration not stated) | inactive
O=C(c1cnn(-c2ccccc2)c1)c1cc(F)ccc1O | inactive
O=C(OCC(=O)c1ccc[nH]1)c1cncc(Br)c1 | inactive
COc1ccccc1C1c2c(-c3ccc(Cl)cc3)n[nH]c2C(=O)N1c1ccc(C)cc1 (configuration not stated) | 39.8 µM (active)
C1=C(c2ccccc2)Nc2ncnn2C1c1ccccc1 (configuration not stated) | inactive
CC1C2=C(O)CC(C)(C)CC2=NC2=C1C(=O)CC(C)(C)C2 (configuration not stated) | inactive
CCc1ccc(C2c3c(-c4ccccc4O)n[nH]c3C(=O)N2Cc2cccnc2)cc1 (configuration not stated) | 22.4 µM (active)
O=C(Nc1nnc(-c2ccccc2)o1)c1ccc(Cl)cc1 | 39.8 µM (active)
Oc1ccccc1N=Nc1nc(-c2ccccc2)c(-c2ccccc2)[nH]1 | 20 µM (active)
O=c1oc2c(O)cccc2cc1-c1nc2ccccc2[nH]1 | inactive
CCC1(C)Cc2ccccc2-c2ncnc(O)c21 (configuration not stated) | inactive
CCOC(=O)/C(C#N)=C1\CC2CCC1(C)C2(C)C (configuration not stated) | inactive
Cc1ccc2oc(=O)c(S(=O)(=O)c3ccc(F)cc3)cc2c1 | inactive
FC(F)(F)c1cc(CCN2CCNC[C@@H]2CC2CCCCC2)cc(C(F)(F)F)c1 | 20 µM (active)
CCOC(=O)c1cc2c(=O)n3ccccc3nc2n(C(C)C)/c1=N/C(=O)c1ccco1 | inactive

Compound | Potency
FC(F)(F)c1cc(-c2cccs2)nc2cc(-c3cccs3)nn12 | inactive
CCOC(=O)C1CCN(Cc2nc3ccc([N+](=O)[O-])cc3c(=O)n2-c2ccc(OC)cc2OC)CC1 | inactive
C=CC[C@@H](CC(=O)N(CCO)Cc1ccccc1)C(=O)N[C@H](COC(=O)[C@@H](CC=C)CC(=O)OC(C)(C)C)Cc1c[nH]c2ccccc12 | 35.5 µM (active)
CN1CCN(c2ccc(Cl)cc2NC(=O)/C=C/c2ccc(F)cc2)CC1 | inactive
CCOc1ccc(/C=C/C(=O)c2cc(Br)ccc(=O)c2O)cc1 | 22.4 µM (active)
Cc1cccc(N2C(=O)/C(=C\Nc3ccccc3)c3ccccc3C2=O)n1 | inactive
Cc1ccc(-c2nc(N/N=C/c3cccc([N+](=O)[O-])c3)c3ccccc3n2)cc1 | 39.8 µM (active)
O=C(NC(=S)NCc1ccco1)c1ccc(Br)cc1 | inactive
CCOC(=O)COc1cccc2c(=O)n(CC(=O)N3CCC(C)CC3)ccc12 | inactive
COCOCCn1cc(CN2CCS(=O)(=O)N(Cc3ccc(-c4ccc(Cl)c(Cl)c4)cc3)C(C)C2=O)nn1 (configuration not stated) | 22.4 µM (active)
COc1ccc(C2=CC(c3ccccc3Cl)n3nc(-c4ccc(Cl)cc4)nc3N2)cc1 (configuration not stated) | inactive
FC(F)(F)c1ccccc1/C=N/Nc1ccccn1 | inactive
CCN(CC)C(=O)c1cccc(NC(=O)c2cc(C3CC3)nc3c2cnn3C(C)C)c1 | inactive
COc1ccc(-n2cc(-c3ccccc3)c3c(NN4CCOCC4)ncnc32)cc1 | inactive
COc1ccc(C2=CC(c3ccc(Cl)cc3)n3cnnc3N2)cc1OC (configuration not stated) | inactive
O=C1S/C(=C\c2ccc(O)c([N+](=O)[O-])c2)C(=O)N1c1ccccc1Cl | 33.6 µM (active)
Nc1ccc2cc3ccccc3cc2c1 | inactive
C=CCn1c2ccccc2c(=O)c2cc(C#CC[C@@H](C)O)ccc21 | inactive
CC(C)CC(N)c1csc(Nc2cc(Oc3ccccc3)ncn2)n1 (configuration not stated) | 39.8 µM (active)
COc1ccc(Cn2c(=O)[nH]c3cc(C(=O)NCCCN4CCCC4)ccc3c2=O)cc1 | inactive
COc1cccc(-c2cc(C(F)(F)F)c(C#N)c(O)n2)c1 | inactive

Compound | Potency
COc1ccccc1[C@@H]1C(c2ccc(F)cc2)=NN(c2ccccc2)[C@H]1C(=O)N1CCOC1=O | inactive
O=C1N=C(N2CCCCC2)S/C1=C\c1ccc(Br)cc1 | inactive
CCCS(=O)(=O)c1nc(S(=O)(=O)c2ccc(C)cc2)c(N2CCN(CCO)CC2)s1 | inactive
C=CS(=O)(=O)c1c2cc(OC)ccc2nc2ccc(OC)cc12 | inactive
O=C(N/N=C/c1cccnc1)c1ccccc1OCc1ccc(Br)cc1 | inactive
C[C@@H]1C(c2cccc(Cl)c2)=NN(c2ccccc2)[C@H]1C(=O)N1CCOC1=O | inactive
Cc1ccc(F)cc1NC(=O)N1CCCN(c2ccc(C(F)(F)F)cn2)CC1 | inactive
COCCn1c(-c2cccs2)nc2nc3ccccc3nc21 | inactive
CN1CCCC1CCNc1ccc2c(=O)c3ccccc3oc2c1 (configuration not stated) | inactive
COc1ccc(-c2[nH]c(-c3ccc4c(c3)OCO4)nc2-c2ccccc2)cc1 | 44.7 µM (active)
N=c1n(CCN2CCCC2)c2ccccc2n1CC(O)c1ccc(Cl)c(Cl)c1 (configuration not stated) | 31.6 µM (active)
NC(=O)C1CCN(CC(=O)Nc2ccccc2Sc2ccc(Cl)cc2)CC1 | inactive
CCc1nnc(NC(=O)c2sc3nc4c(cc3c2N)CCCCC4)s1 | inactive
Cc1nc2c(OCc3ccc(Cl)cc3Cl)cccn2c1N(C)Cc1cccs1 | 8.91 µM (active)
Cc1ccc(-n2c(C)cc(/C=N/NC(=O)Cn3c4ccccc4c(=O)c4ccccc43)c2C)cc1 | inactive
COc1ccc(-c2c(C)c3ccc(O)c(CN4CCCC(C)C4)c3oc2=O)cc1OC (configuration not stated) | inactive
COc1ccc(C(=O)/C=C2\Sc3ccccc3N2C)cc1 | inactive
Cc1cccn2c(=O)c3cc(C(=O)NCC4CCCO4)c(=N)n(Cc4cccnc4)c3nc12 (configuration not stated) | inactive
Cc1cccc(C2=NN(c3ccccc3)[C@@H](C(=O)N3CCOC3=O)[C@@H]2c2ccc(Cl)cc2)c1 | inactive
COc1cccc(C(=O)Oc2c(Sc3ccc(C)cc3)c(C)nn2C(C)(C)C)c1OC | 20 µM (active)
